Assay outcomes (PubChem)
Shown are actives, neighbours in structure and some others; about 2.8% of the full set was active somewhere.
Mcl1-Bid inh = disrupts binding of human Mcl-1 to Bid peptide; Q07820; TR-FRET Mcl-1/Bid-Dy647 peptide binding, 1536-well; inhibition, % at 21.7 µM; hit rate 0.97% among 220,000; AID 1021;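 active = compounds that cut the binding signal by more than half at the single screening dose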;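 also: His-tagged Mcl-1 with europium anti-His antibody binding Bid BH3 peptide; 0% = Mcl-1 plus peptide wells and 100% = peptide-only wells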
Target sequence (Q07820 whole entry, looked up): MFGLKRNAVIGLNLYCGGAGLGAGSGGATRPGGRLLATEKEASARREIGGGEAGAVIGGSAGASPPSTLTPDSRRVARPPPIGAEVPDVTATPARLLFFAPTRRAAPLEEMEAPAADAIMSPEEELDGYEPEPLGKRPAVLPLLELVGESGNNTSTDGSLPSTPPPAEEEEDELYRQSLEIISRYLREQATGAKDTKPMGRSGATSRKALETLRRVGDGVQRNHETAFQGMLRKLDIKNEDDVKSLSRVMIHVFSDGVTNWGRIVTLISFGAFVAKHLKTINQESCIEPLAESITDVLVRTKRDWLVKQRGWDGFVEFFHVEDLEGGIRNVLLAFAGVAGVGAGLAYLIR
Mcl1-Noxa inh = Mcl-1/Noxa interaction inhibition; inhibition, % at 21.7 µM; hit rate 1.5% among 220,000; AID 1022; TR-FRET Mcl-1/Noxa peptide binding, 2 h;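 active = compounds that cut the protein-peptide binding signal by more than 50% relative to plate controls in a single-dose test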;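 also: His-tagged Mcl-1 with rhodamine Noxa BH3 peptide and terbium anti-His antibody; 0% = Mcl-1 plus Noxa peptide wells and 100% = peptide-only wells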
TNF death inh = TNF-alpha cell death inhibition in Jurkat FADD-/- cells; Jurkat FADD-/- TNF necroptosis rescue, ATP luminescence, 24 h; 0 = TNF only, 100 = no-TNF cells; activation (protection from cell death), % at 10 µM; hit rate 0.068% among 220,000;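 active = activation, meaning protection from cell death, of at least 50% relative to plate controls; inactive = activation below 50%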;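 also: necroptosis triggered by 40 ng/mL TNF-alpha added together with compound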
Mcl-1 Bim block = inhibitors of Bim-Mcl-1 interaction, human. Q07820. Bead-based flow cytometry, Bim peptide-Mcl-1 binding. inhibition, % at 10 µM. hit rate 0.1% among 190,000; in the data active = inhibition above about 40%;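 also: 0% = no compound tracer wells and 100% = peptide blocker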
L929 necroptosis = blocks zVAD induced death of L929 cells; AID 1377; viability rescue, % at 10 µM; hit rate 0.38% among 220,000; L929 zVAD necroptosis rescue, ATP luminescence, 24 h; with zVAD 60 µM;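 active = activation, scaled between plate controls, above about 75%, limit read from the data; inactive = activation under that limit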;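 also: 0% = zVAD with DMSO and 100% = DMSO alone without zVAD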
m-calpain inh = blocks pig calpain II enzyme activity; purified calpain II, fluorogenic peptide substrate, 30 min; inhibition, % at 16 µM; hit rate 0.37% among 220,000;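 active = inhibition above about 50%, limit read from the data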
zVAD death conf = confirmed blocker of zVAD induced death in L929 cells | activation (protection from necroptosis), % at 10 µM | shares compounds with L929 necroptosis | hit rate 16% among 760 | L929 zVAD-induced necroptosis rescue, ATP luminescence, 24 h;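 active = mean protection from necroptosis of at least 50% over duplicate tests; inactive = mean protection below 50%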;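 also: 0% = cells with zVAD alone and 100% = vehicle cells without zVAD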
Numbers without * were called inactive; nt = no result shown.

SMILES | Mcl1-Bid inh | Mcl1-Noxa inh | TNF death inh | Mcl-1 Bim block | L929 necroptosis | m-calpain inh | zVAD death conf
CC(C)(C)c1ccc(S(=O)(=O)N(CCCN2CCOCC2)Cc2cccs2)cc1 | 45 | 32 | 1 | -5 | nt | -16 | nt
Cc1ccc(C(C)C)c(OC(=O)/C=C/c2ccccc2)c1 | -4 | -7 | -6 | 0 | 0 | -7 | nt
CC(=O)c1c(C)[nH]c(C(=O)OCc2cccc(Cl)c2)c1C | 0 | 3 | -1 | -4 | 79* | 54* | 8
CCc1nnc(NS(=O)(=O)c2ccc(N/C=C/C(=O)c3ccc(OC)cc3)cc2)s1 | -16 | 13 | 0 | -2 | 79* | -33 | 2
COc1cccc(-n2c(=O)c3c(C)c(C(=O)N(C)C)sc3n(CC(=O)NCC3CCCO3)c2=O)c1 (centres undefined) | -10 | -8 | 0 | -1 | 2 | 4 | nt
CC(=O)Nc1ccc2c(c1)n(C)c(=O)n2C | -22 | 2 | 0 | 0 | 0 | -56 | nt
Cc1cc(C)cc(-n2cccc2/C=C2/C(=N)N3C(=NC2=O)SN=C3S(C)(=O)=O)c1 | -12 | 34 | -1 | 3 | 0 | 1 | nt
c1ccc(CCC2CCCCN2Cc2nc(-c3ccc4c(c3)OCO4)no2)nc1 (centres undefined) | -36 | 20 | 1 | -1 | -1 | 23 | nt
O=[N+]([O-])c1ccc2nc(-c3ccc(OC(F)F)cc3)cn2c1 | -14 | -18 | 0 | -2 | 2 | -70 | nt
CCN(CC)CCOc1c(Br)ccc2c1sc1nc3n(c(=O)c12)CCC3 | -12 | 29 | -6 | -1 | 81* | 0 | 21
O=C1CNC(=S)N1CCc1ccc(Cl)cc1 | -17 | 9 | 21 | nt | 83* | -17 | 35
CN(C)C(=O)CN1CCN(Cc2cn(C)nc2-c2ccc3c(c2)OCCO3)CC1 | -47 | -13 | 1 | 0 | 4 | -25 | nt
CN(C)/C=C/C(=O)c1ccc(Cl)cc1 | -21 | -5 | -5 | -4 | 1 | 6 | nt
CC(=O)c1ccc(NC(=O)C(C)NCc2ccccc2Cl)cc1 (centres undefined) | -14 | 4 | 3 | -3 | 2 | 13 | nt
CCc1c(C)[nH]c(C(=O)OCc2ccccc2)c1C | -38 | 1 | 1 | 0 | 86* | -1 | 8
O=C(Nc1nccs1)c1ccc(S(=O)(=O)N2CCCCC2)cc1 | 9 | 15 | 52* | -2 | 104* | -19 | 77*
CC(C)CC(=O)Nc1nc2ccc(S(C)(=O)=O)cc2s1 | -5 | 13 | -5 | -2 | 81* | -14 | 10
Cc1ccc(NC(=O)COC(=O)c2ccc3c(c2)NC(=O)C2CCCN32)cc1 (centres undefined) | -48 | 20 | -2 | 0 | 83* | -207 | 48
NC(=O)NOCc1ccc(Cl)cc1Cl | -33 | 16 | 2 | 0 | 84* | 19 | 26
Cc1ccccc1NS(=O)(=O)c1ccc(C)c(C(N)=O)c1 | -16 | -5 | -3 | -1 | 0 | -11 | nt
O=C(Cc1ccc(S(=O)(=O)N2CCOCC2)s1)Nc1ccc2c(c1)CCC2 | -8 | -2 | 1 | -1 | 1 | -19 | nt
COc1cc2nc(CN3CCOCC3)n(CC(=O)NCC(F)(F)F)c(=O)c2cc1OC | -16 | -11 | 6 | nt | 2 | -2 | nt
O=c1c2ccccc2nc2n1CCCCC2 | -34 | 10 | 0 | -1 | 3 | -5 | nt
O=C(Cn1cncn1)N/N=C/c1cccnc1 | -45 | -13 | 4 | nt | 1 | 11 | nt
COC(=O)c1c(C)[nH]c(C(=O)OCc2ccc(F)cc2)c1C | -13 | -3 | 1 | 0 | 79* | 11 | 3
O=C(Nc1ccc(F)cc1)Nc1ccc(N2CCCC2)c(S(=O)(=O)Nc2ccccc2Cl)c1 | -7 | 9 | 2 | -3 | 76* | 3 | 72*
Cc1cc(O)c(C(C)C)cc1N=Nc1ccccc1C(=O)O | -75 | 19 | -4 | nt | 2 | 1 | nt
